An excerpt weighted towards active compounds, which were near 3.1% of everything screened.
DRD3 antagonist: antagonists of human D3 dopamine receptor. P35462. D3R cells, DiscoveRx beta-arrestin luminescence, antagonist mode; active compounds read low. max response, negative = inhibition, %. 360,000 compounds, 2.5% hits; in the data active = max response below about -50%; inconclusive = no clear call, values can overlap the other calls; note: % is set by controls: 0 for no effect and ±100 for the full control effect
Target sequence (P35462 whole entry, looked up): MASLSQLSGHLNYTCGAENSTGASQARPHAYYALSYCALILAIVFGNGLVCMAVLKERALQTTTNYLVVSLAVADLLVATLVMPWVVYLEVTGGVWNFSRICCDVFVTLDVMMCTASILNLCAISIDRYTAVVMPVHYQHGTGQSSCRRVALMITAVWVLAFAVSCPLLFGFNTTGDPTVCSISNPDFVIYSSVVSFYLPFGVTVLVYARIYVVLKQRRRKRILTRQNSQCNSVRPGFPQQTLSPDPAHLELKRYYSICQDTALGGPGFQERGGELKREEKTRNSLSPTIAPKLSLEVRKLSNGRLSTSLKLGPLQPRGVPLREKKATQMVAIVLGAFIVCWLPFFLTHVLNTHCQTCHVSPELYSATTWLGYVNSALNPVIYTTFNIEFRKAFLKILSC
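Cells plated overnight at 1500 cells/well, then exposed to library compounds with dopamine controls for 90 minutes at 37 degrees C. DiscoveRx reagent added for 30–60 minutes at room temperature; luminescence read, quantitative HTS format.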
RGS4 inhibitor: human RGS4 inhibition | P49798 | Transcreener GDP fluorescence polarization, RGS4-accelerated GTP hydrolysis | Potency, µM (doses to about 114 µM), for inactives: at the top dose activity change, negative = inhibition, usual class: inhibitors | 390,000 compounds, 0.039% hits; active = well fitted inhibition curve with a large enough effect; inconclusive = small, poorly fitted or top-dose-only effect; inactive = no such curve, though single readings can be large or run the other way; note: potency is the fitted concentration of half-maximal effect; % is set by controls: 0 for no effect and ±100 for the full control effect; nearly all actives have a fitted effect of over 75% in size
Target sequence (P49798 whole entry, looked up): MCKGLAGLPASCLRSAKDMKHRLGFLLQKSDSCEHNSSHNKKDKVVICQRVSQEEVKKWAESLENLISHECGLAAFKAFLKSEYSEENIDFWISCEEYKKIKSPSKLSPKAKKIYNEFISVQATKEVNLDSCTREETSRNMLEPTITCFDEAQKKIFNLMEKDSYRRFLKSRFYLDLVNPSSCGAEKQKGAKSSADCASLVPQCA
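MLSMR compounds (23 nl, pin-transferred) preincubated 10 min at room temperature with a 500nM (2x) first reagent, then RGS4 at 900nM (2x) plus Transcreener GDP mix added; fluorescence polarization (620/688 nm) read before and after 90 min at 30 °C.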
uPA surface inh: blocks generation of uPA at the cell surface; cell surface uPA generation assay, qHTS; Potency, µM (doses to about 38.3 µM), for inactives: at the top dose activity change, negative = inhibition, actives largely listed as inhibitors; 330,000 compounds, 0.31% hits; active = well fitted inhibition curve with a large enough effect; inconclusive = small, poorly fitted or top-dose-only effect; inactive = no such curve, though single readings can be large or run the other way; tested in mouse RAW 264.7 cells; note: potency is the fitted concentration of half-maximal effect; % is set by controls: 0 for no effect and ±100 for the full control effect; nearly all actives have a fitted effect of over 55% in size
D3 ag: D3 dopamine receptor (human) agonism. P35462. D3R DiscoveRx beta-arrestin cells, luminescence, 90 min. max activation, %. 410,000 compounds, 0.58% hits; in the data active = max activation above about 30%; note: 0% is about no effect
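Agonist mode: compounds and dopamine controls were applied to plated cells for 90 min at 37 degrees C after an overnight attachment at 1500 cells/well. Luminescent read-out followed 30 - 60 minutes at room temperature with DiscoveRx detection reagent.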
Active calls of the source: *; i = inactive; ? = inconclusive; / = no result given; ! = not confirmed by another sample; [ ] = remark or other dose.

SMILES	DRD3 antagonist	RGS4 inhibitor	uPA surface inh	D3 ag
CCN1/C(=C/C=C/C2=[N+](CC)c3ccccc3C2(C)C)C(C)(C)c2ccccc21	-72*	/	/	-5
C[N+]1([O-])[C@@H]2CC[C@H]1CC(OC(=O)C(CO)c1ccccc1)C2 (some centres not stated)	/	/	/	-5
N#C/C(=C/c1ccc(O)c(O)c1)C(N)=S	/	6.7µM*	/	/
CCOC(=O)C1(c2ccccc2)CCN(CC(=O)Nc2ccc(C)cc2)CC1	-56*	-10%[56.9 µM]	6%	-6
C[C@]12c3[nH]c4ccc(Cl)cc4c3CCN1C(=O)[C@@H](CC(=O)NCc1ccco1)C[C@@H]2C(=O)N1CCCCC1	?	-22%	?	-14
C[C@]12C/C(=C/O)C(=O)C[C@@H]1CC[C@@H]1[C@@H]2CC[C@@]2(C)[C@H]1CC[C@]2(C)O	/	/	/	8
Cc1nc2cc(OC(=O)N(C)Cc3cccc(-c4ccncc4)c3)ccc2s1	128	/	/	33*
CCOC(=O)[C@]12Cc3cc(Cl)ccc3[C@H]1N(Cc1ccccc1)C(=O)c1ccccc12	?	10%	?	1
CCCCCSc1cc(OC)c(CCN)cc1OC	-8	-6%	-8%	-5
Cc1ccc(N2C(=O)NC(=O)/C(=C\c3cc(C)n(-c4ccc(C(=O)O)cc4)c3C)C2=O)cc1	18	-22%[56.9 µM]	-1%	2
CN(C)CC(C(=O)Cc1ccccc1)c1ccccc1 (configuration not stated)	-63*	?	?	-22
CCC(=O)Nc1ccccc1	15	7%	2%	5
O=C1N[C@@H](Cc2ccccc2)COC(=O)[C@@H](Cc2ccc(F)cc2)C/C=C\C[C@@H]1CC(=O)N(CCO)Cc1ccccc1	-19	25%	?	-14
COc1ccccc1CCNC1CCC(C(C)(C)C)CC1 (configuration not stated)	-74*	-10%	/	-38
O=[N+]([O-])/C=C/c1ccc2c(c1)OCO2	/	1.5µM*	/	/
COc1ccc(C(=O)C2CN(C)CC2c2ccc(Cl)cc2)cc1 (configuration not stated)	-27	8%	-23%	-27
C=CCC[C@@H](Cc1ccc(F)cc1)C(=O)OC[C@H](Cc1c[nH]c2ccccc12)NC(=O)[C@H](CC=C)CC(=O)N(CCO)Cc1ccccc1	83	-2%	?	12
CC(N)(COP(=O)(O)Oc1ccccc1)C(=O)O (configuration not stated)	/	i	/	/
CCOC(=O)C1(CCc2ccccc2)CCN(Cc2cccc3c2OCO3)CC1	-81*	28%	-11%	-26
O=C(CCN1CCOCC1)c1ccc(N2CCCCC2)cc1	-76*	-37%	?	-50
CCON=O	/	/	/	7
COc1ccc(CCN(C)Cc2ccc(F)cc2F)cc1OC	-77*	27%	2%	-28
Cn1c(O)c(C=NCCCN2CCCC2=O)c(=O)n(C)c1=O	-65*	10%	1%	0
CC(C)C[C@H]1C(=O)N2CCC[C@H]2[C@]2(O)O[C@](NC(=O)[C@@H]3C[C@@H]4c5cccc6[nH]cc(c56)C[C@H]4N(C)C3)(C(C)C)C(=O)N12	/	/	/	17
Oc1c(Br)cc(Br)cc1Br	20	-21%	14%	1
SMILES	DRD3 antagonist	RGS4 inhibitor	uPA surface inh	D3 ag
CCN(CCCl)c1cc(CN(C)C)cc(NC(=O)c2ccc(C(=O)Nc3cc(CN(C)C)cc(N(CC)CCCl)c3)cc2)c1	-84*	-22%	-9%	-12
CC(C)c1oc(=O)cc2c1[C@@H](O)[C@H]1OC(=O)[C@@]3(C)C[C@@H](O)[C@@H](O)[C@@]2(C)C13 (some centres not stated)	21	15%	2.2µM*	15
Oc1cc2c(cc1CN1CCN(c3ccccc3F)CC1)OCO2	-96*	-3%	-2%	-22
O=C(Cc1ccccc1)N1CCN(CC2CC=CCC2)CC1 (configuration not stated)	-53*	-9%[11.4 µM]	1%	-16
CC(=O)Oc1ccc2c3c1O[C@H]1[C@@H](OC(C)=O)C=C[C@H]4[C@@H](C2)N(C)CC[C@@]341	/	/	/	3
CCC(=O)C(CC(C)N(C)C)(c1ccccc1)c1ccccc1 (configuration not stated)	/	/	/	-26
COc1cc(C[C@@H](C)N)c(OC)cc1Br	/	/	/	-10
Oc1ccc(Br)cc1CN1CCN(c2ccccc2)CC1	-95*	24%	/	-48
CC[C@@H](CO)NC(=O)[C@@H]1C=C2c3cccc4c3c(cn4C)C[C@H]2N(C)C1	-93*	19µM*!	7%	-88
C[C@]12CC[C@@H](O)CC1=CCC1C2CC[C@@]2(C)C1CC[C@@H]2N (some centres not stated)	1	4%	-2%	13
CCN1CCN(c2cn[nH]c(=O)c2Cl)CC1	-75*	29%	-3%	-22
O=[N+]([O-])c1ccc(Cl)c(S(=O)(=O)Nc2cccc(-c3ccc(N4CCCC4)nn3)c2)c1	13	-23%	?	-3
C[N+]1(C)[C@@H]2CC[C@H]1CC(OC(=O)[C@@H](CO)c1ccccc1)C2 (some centres not stated)	-28	-33%	5%	-3
CCOC(=O)[C@]12Cc3ccc(C)cc3[C@H]1N(C1CCCCC1)C(=O)c1ccccc12	-73*	/	/	-9
O=C1C=CCC(/C=C/c2ccccc2)O1 (configuration not stated)	?	?	1µM*	1
Cc1ccc(N2C(=O)NC(=O)/C(=C\c3cc(C)n(-c4cc(C(=O)O)cc(C(=O)O)c4)c3C)C2=O)cc1	-54*	-2%	6%	-4
COc1ccc(C[C@H]2CN3C(=NC[C@@H]3Cc3ccc(O)cc3)N2C[C@H](C)NC(=O)c2ccc(C)c(Br)c2)cc1	-81*	-38%	?	-110
CC1=C(/C=C/C(C)=C/C=C/C(C)=C/C(=O)Nc2ccc(O)cc2)C(C)(C)CCC1	23	?	?	69*!
C[C@@H]1[C@H]2Cc3ccc(O)cc3[C@]1(C)CCN2C	/	/	/	-15
Nc1ccccc1N=Cc1c(O)n(CCC2=CCCCC2)c(=O)[nH]c1=O	-87*	20%	-4%	-10
Cc1ccc(C(=O)N[C@@H](C)CN2C3=NC[C@@H](Cc4ccccc4)N3C[C@H]2Cc2ccc(O)cc2)cc1Br	-70*	11%	-11%	-53
Cc1cc(Br)ccc1NC(=O)CN(C)C(=O)C1CCN(c2ncnc3sc(C)c(C)c23)CC1	7	35%	?	11
COC(=O)C1=C(c2cc3ccccc3o2)C[C@@H]2CC[C@H]1N2C(=O)NCCNC(C)=O	8	-3%	-1%	41*
CCNCCNc1ccc([N+](=O)[O-])c2cccnc12	?	-12%	-1%	-24
C[N+]1(C)CCC(OC(=O)C(c2ccccc2)c2ccccc2)CC1	-59*	?	-18%	-87
C=C1C(=O)O[C@@H]2C[C@@H](C)[C@@H]3C=CC(=O)[C@@]3(C)[C@@H](OC(=O)CC(=O)O[C@H]3[C@@H]4C(=C)C(=O)O[C@@H]4C[C@@H](C)[C@@H]4C=CC(=O)[C@]43C)[C@H]12	-110*	-103%	-95%	-32
CC(C)(C)n1nnnc1C(c1ccccc1)N1CCC2(CC1)C(=O)NCN2c1ccccc1 (configuration not stated)	-67*	/	/	-12
CCc1cc(OC)c(C[C@@H](C)N)cc1OC	/	/	/	-10

Compound activity: PubChem, National Center for Advancing Translational Sciences (NCATS)
